Measured potencies and affinities stand elsewhere. The source made the active and inactive calls. How the calls were made is not given here.

This experiment in a line: yeast V-ATPase proton pumping modulator potency, dose response, S. cerevisiae, pHLuorin, cherry pick 2 (AID 602198).

Consider `COc1ccc(N2C(=O)/C(=C/c3ccc(C)o3)C(=O)NC2=S)cc1`, for which the result was inactive. As to `Cc1ccsc1/C=C1\C(=O)NC(=S)N(C)C1=O`, the molecule was called inactive.

For the origin of these results see PubChem BioAssay AID602198 (NMMLSC, 2012).
